Measured values published in the supplement of paper PMC10338343.
± gives the standard deviation.

These sequences were tested on MILI (PIWIL2) piRISC loaded with L1MC piRNA (26 nt) (assay: pre-steady-state target cleavage rate (min^-1); guide: L1MC piRNA 5'p-UAACUAAAUACUAUGCAAGCUGUAGG; higher = faster piRNA-guided slicing of the target). Conditions: auxiliary factor: none (no GTSF1).
Summary of the method: (§1)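 The pre-steady-state cleavage rate was obtained by Cleave-'n-Seq with a burst-and-steady-state fit. A transcribed, DNA-blocked target RNA library (0.1 nM) was mixed with 1 nM active affinity-purified piRISC carrying one synthetic guide, with or without 500 nM GTSF1 partner protein, in HEPES–potassium acetate buffer at 33 °C for 0–8 or 0–960 min. Uncleaved targets were sequenced and normalised to depth and to weakly complementary targets, with three trials pooled and k3 capped at 0.0001 min^-1.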

| Sequence | pre-steady-state target cleavage rate |
| --- | --- |
| UCCUGGUACAGGUUGCAUAGUAUUUAGUAA | 0.00626 ± 0.0028 |
| UCCUGGAUGAGCUUGUAUAGUAUUUAGUUA | 0.0088 ± 0.0033 |
| UCCUCUUACAGCUUGCAUAGUAUUUAGUUA | 0.00963 ± 0.0032 |
| UCCUGGAACAGCUGGCAUAGUAUUUAGUUA | 0.00801 ± 0.003 |
| UCCUCCUACUGCUUGCAUAGUAUUUAGUUA | 0.00899 ± 0.0022 |
| UCCUGGAUGUGGUUGCAUAGUAAUUAGUUA | 0.00751 ± 0.0032 |
| UCCUCCUACAGCUAGCAAAGUAUUUAGUUA | 0.00428 ± 0.0022 |
| UCCUCCUACAGCUUGCGUAGUAUUUAGUUA | 0.0113 ± 0.003 |
| UCCUGGAACAGCCUUGCAUAGUAUUUAGUUA | 0.00974 ± 0.003 |
| UCCUGGAUCUGCAUGCAUAGUAUUUAGUUA | 0.00837 ± 0.0023 |
| UCCUGCUACACGAUGCAUAGUAUUUAGUUA | 0.00624 ± 0.0023 |
| UCCUGGAUCAGGUUGCAUAGUAUUUAGUAA | 0.00858 ± 0.0024 |
| UCCUCCUACAGCUUGCAUAGUAUAUUAGUUA | 0.00588 ± 0.0024 |
| UCCUGGAACAACUUGCAUAGUAUUUAGUUA | 0.0104 ± 0.0027 |
| UCCUCGUACAGCAUGCAUAGUAUUUAGUUA | 0.0102 ± 0.0022 |
| UCCUCCUACAGCUUGGAUAGUAAUUAGUUA | 0.00499 ± 0.0021 |

What follows are sequences tested on EfPiwi piRISC loaded with L1MC piRNA (26 nt) (assay: pre-steady-state target cleavage rate (min^-1); auxiliary factor: 500 nM Ephydatia muelleri Gtsf1; guide: L1MC piRNA 5'p-UAACUAAAUACUAUGCAAGCUGUAGG; MIWI and MILI are mouse PIWI proteins and EfPiwi is from a freshwater sponge; tags in brackets are library labels; higher = faster piRNA-guided slicing of the target). Conditions: not given.
Summary of the method: as §1

| Sequence | pre-steady-state target cleavage rate |
| --- | --- |
| UCCUCCUACAGGUUGGAUAGUAUUUAGUUA | 0.0118 ± 0.0028 |
| UCCUGGUACAGCAUGCAUAGUUUUUAGUUA | 0.0046 ± 0.0027 |
| UCCUCCUACAGCUUGGAUAGUAUUUAGUAA | 0.00895 ± 0.0035 |
| UCCUGCUUCAGCUUGCAUAGUUUUUAGUUA | 0.00715 ± 0.0025 |
| UCCUGGAACAGAUUGCAUAGUAUUUAGUUA | 0.0572 ± 0.014 |
| UCCUGGAUCAGCUUGCAUAGUAUUUAGUUA [g2:g22:cont:t1A] | 0.0886 ± 0.017 |
| UCCUGGAUCAGCAUGCAUAGUAUUAAGUUA | 0.00392 ± 0.002 |
| UCCUGCUACAGCUUGCUUAGUAAUUAGUUA | 0.0139 ± 0.0051 |
| UCCUCCUACUCGUUGCAUAGUAUUUAGUAA | 0.00477 ± 0.0029 |
| UCCUCCUACAGCUUCCUUAGUAUUUAGUUA | 0.00472 ± 0.0022 |
| UCCUGGUAGUGCUUGCAUAGUAUUUAGUUA | 0.0152 ± 0.0047 |
| UCCUGGAUCAGCUUGCAUUGUAUUAAGUUA | 0.00314 ± 0.0017 |
| UCCUCCUACAGCUUGCAAAGUAUUUAGUAA | 0.00609 ± 0.0029 |
| UCCUCCUAGUCCUUGCAUAGUAUUUAGUAA | 0.00549 ± 0.0034 |
| UCCUGGAUGAGCUUUCAUAGUAUUUAGUUA | 0.00433 ± 0.0018 |
| UCCUGCUACAGCUUGCCUAGUAUUUAGUUA | 0.00702 ± 0.0018 |
| UCCUCCAACACCUUGCAUAGUAUUUAGUUA | 0.00954 ± 0.0038 |
| UCCUGGAUCAGCUUUCAUAGUAUUUAGUUA | 0.0103 ± 0.0032 |
| UCCUCCUACAGCAUGCAUAGUAUUUUGUUA | 0.00297 ± 0.0021 |
| UCCUGGAUGUCCUUGCAUAGUAUUAAGUUA | 0.00404 ± 0.0034 |

| Sequence | pre-steady-state target cleavage rate |
| --- | --- |
| UCCUGGAUCAGCUUGGAUAGUAUUUAGUAA | 0.00463 ± 0.0023 |
| UCCUGGAUGAGCUAGCAUACUAUUUAGUUA | 0.00286 ± 0.002 |
| UCCUGCUACAGGUUGGAUAGUAUUUAGUUA | 0.00793 ± 0.0027 |
| UCCUGGUACAGCUUGCAAACUAUUUAGUUA | 0.00276 ± 0.0022 |
| UCCUGGUACAGGUUGCAUAGUAUUUAGUAA | 0.00428 ± 0.0022 |
| UCCUGGAUGAGCUUGUAUAGUAUUUAGUUA | 0.0538 ± 0.014 |
| UCCUCUUACAGCUUGCAUAGUAUUUAGUUA | 0.243 ± 0.061 |
| UCCUGGAACAGCUGGCAUAGUAUUUAGUUA | 0.00699 ± 0.0026 |
| UCCUCCUACUGCUUGCAUAGUAUUUAGUUA | 0.0494 ± 0.015 |
| UCCUGGAUGUGGUUGCAUAGUAAUUAGUUA | 0.00754 ± 0.0039 |
| UCCUCCUACAGCUAGCAAAGUAUUUAGUUA | 0.0276 ± 0.0094 |
| UCCUCCUACAGCUUGCGUAGUAUUUAGUUA | 0.031 ± 0.011 |
| UCCUGGAACAGCCUUGCAUAGUAUUUAGUUA | 0.0147 ± 0.0046 |
| UCCUGGAUCUGCAUGCAUAGUAUUUAGUUA | 0.0798 ± 0.021 |
| UCCUGCUACACGAUGCAUAGUAUUUAGUUA | 0.00905 ± 0.0024 |
| UCCUGGAUCAGGUUGCAUAGUAUUUAGUAA | 0.00537 ± 0.0021 |
| UCCUCCUACAGCUUGCAUAGUAUAUUAGUUA | 0.0567 ± 0.019 |
| UCCUGGAACAACUUGCAUAGUAUUUAGUUA | 0.0809 ± 0.023 |
| UCCUCGUACAGCAUGCAUAGUAUUUAGUUA | 0.0515 ± 0.013 |
| UCCUCCUACAGCUUGGAUAGUAAUUAGUUA | 0.0274 ± 0.0089 |
